The list is not random: actives were taken first. Their share in the collection is about 5.7%.
JMJD2E inh = qHTS Assay for Inhibitors of Human Jumonji Domain Containing 2E (JMJD2E); Lysine-specific demethylase 4E (Homo sapiens), B2RXH2; JMJD2E catalytic domain, FDH-coupled NADH fluorescence (FDH is formaldehyde dehydrogenase); Potency, µM (series often up to 57.1 µM), for the others: at the highest dose activity change, negative = inhibition, most hits filed as inhibitors; 230,000 compounds, 1.6% hits; AID 2147, 2009; active means well fitted inhibition curve with a large enough effect, not every such curve was filed as active; inconclusive means small, poorly fitted or top-dose-only effect, or another doubt; inactive means no such curve, though single readings can be large or run the other way;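 further: potency means the concentration at half of the fitted maximal effect; 0% = wells with enzyme and -100% = buffer wells without enzyme; nearly all actives have a fitted effect of over 50% in size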
L3MBTL1 inh = qHTS Assay for the Inhibitors of L3MBTL1. Lethal(3)malignant brain tumor-like protein 1 (Homo sapiens), Q9Y468. AlphaScreen L3MBTL1–H3K9me1 peptide binding. Potency, µM (titrated, usually from 57.1 µM), inactives show at the highest dose activity, negative = inhibition, hits mostly inhibitors. 230,000 compounds, 0.66% hits; further: potency means the concentration at half of the fitted maximal effect; on the % scale 0 is the no-effect control and ±100 the full control effect; nearly all actives have a fitted effect of over 60% in size
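L3MBTL1 (50 nM) pre-complexed 30 min with biotinylated H3(1-15)K9me1 peptide (75 nM), then compounds added for 30 min at room temperature; AlphaScreen streptavidin donor/nickel chelate acceptor beads (10 ug/mL final) read after 30 min dark incubation.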
HP1b binding inh = HTS for Inhibitors of HP1-beta Chromodomain Interactions with Methylated Histone Tails. Chromobox protein homolog 1 (Homo sapiens), P83916. AlphaScreen HP1-beta / biotin-H3K9me3 peptide binding. Potency, µM (top dose mostly 114 µM), for the others: at the top dose activity change, negative = inhibition, actives largely listed as inhibitors. 390,000 compounds, 0.56% hits; further: potency means the concentration at half of the fitted maximal effect; nearly all actives have a fitted effect of over 70% in size
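AlphaScreen: HP1-beta (50 nM) preformed 30 min with biotin-H3(1-18)K9me3 peptide (50 nM) in PBS pH 7.4, 0.01% Tween-20. Compound added for 30 min at RT, then streptavidin donor/nickel chelate acceptor beads (10 ug/mL) for 30 min.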
JMJD2A Tudor inh = qHTS Assay for Inhibitors of JMJD2A-Tudor Domain. AlphaScreen JMJD2A-Tudor / H3K4me3 peptide binding. AID 504339, 2011. 390,000 compounds, 4.4% hits. Potency, µM (series often up to 114 µM), without a hit: at the highest dose activity change, negative = inhibition, usual class: inhibitors; further: potency means the concentration at half of the fitted maximal effect; on the % scale 0 is the no-effect control and ±100 the full control effect; nearly all actives have a fitted effect of over 50% in size
BAZ2B block = qHTS Assay for Inhibitors of BAZ2B. Bromodomain adjacent to zinc finger domain protein 2B (Homo sapiens), Q9UIF8. AlphaScreen BAZ2B-H3K14Ac peptide displacement. Potency, µM (titrated, usually from 114 µM), inactives show at the top dose activity change, negative = inhibition, actives largely listed as inhibitors. 360,000 compounds, 4.4% hits. AID 504333, 2011; further: potency means the concentration at half of the fitted maximal effect; on the % scale 0 is the no-effect control and ±100 the full control effect; nearly all actives have a fitted effect of over 60% in size
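Multi-concentration screen (max 110 uM) measuring displacement of acetylated histone H3 peptide from BAZ2B by AlphaScreen, using 50 nM protein, 50 nM peptide and 10 ug/mL streptavidin donor plus Ni-chelate acceptor beads.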
PI5P4K alpha inh = qHTS for Inhibitors of phosphatidylinositol 5-phosphate 4-kinase (PI5P4K) | Phosphatidylinositol 5-phosphate 4-kinase type-2 alpha (Homo sapiens), P48426 | PI5P4Kalpha enzyme, ADP-Glo luminescence, 60 min; active compounds read low | max response, % | 330,000 compounds, 1.2% hits | AID 652105, 2013; active means max response of -50% or lower; inconclusive means between -30% and -50%; inactive means -30% or higher; further: value at the top dose of about 77 µM; on the % scale 0 is the no-effect control and ±100 the full control effect
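qHTS, 1536-well: enzyme/substrate mix, compound by pin tool, 5 microM ATP final; RT 60 min; ADP-Glo reagents 1 (45 min) then 2 (30 min); luminescence.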
* hit, by the source's call; ? = inconclusive; . = no result given; [ ] = remark or other dose. Unless noted, the call rests on the fitted dose curve; in most records, active means well fitted inhibition curve with a large enough effect; inconclusive means small, poorly fitted or top-dose-only effect; inactive means no such curve, though single readings can be large or run the other way.

SMILES | JMJD2E inh | L3MBTL1 inh | HP1b binding inh | JMJD2A Tudor inh | BAZ2B block | PI5P4K alpha inh
COc1cc2c(cc1OC)C(C(=O)Nc1ccccn1)C(c1cccnc1)N(C)C2=O (configuration not stated) | -6% | -2% | 81% | -12%[57.1 µM] | 79µM* | -3
COc1ccc(C)cc1Nc1n[n+](-c2ccccc2)c(-c2cc(OC)c(OC)cc2Br)s1 | . | -7% | 19% | ? | 50µM* | -16
CC(C)(C)c1csc(N/N=C/c2cccnc2)n1 | 6% | -12% | 2% | ? | 40µM* | -8
COc1ccc2ccccc2c1/C=N/NC(=O)c1cccc(Br)c1 | ? | -2% | 32% | 9% | 8% | 0
COc1ccc2sc(-c3ccc(N(C)C)cc3)c(C#Cc3cncn3C)c2c1 | . | ? | -27% | 22µM* | . | 92
COc1cc(C2CC(=O)Oc3c(C(CCN4CCOCC4)c4ccc(N(C)C)cc4)c(OC)cc(OC)c32)cc(OC)c1OC (configuration not stated) | 0% | . | ? | 40µM* | 45µM* | 0
Cc1ccc(CC(=O)N(C)CC(=O)Nc2ccc(N3CCOCC3)cc2)cc1C | . | -5% | 23% | -15% | -29% | -5
COC(=O)c1ccc2c(=O)n(CCCCCC(=O)N3CCN(c4cc(C)ccc4C)CC3)c(=O)[nH]c2c1 | . | . | -2% | -27% | -16% | .
COc1ccc(S(=O)(=O)C(C#N)c2nc3ccccc3nc2N2CCCC(C)C2)cc1 (configuration not stated) | ? | -22% | ? | ? | 45µM* | -2
CCCc1[nH]nc2c1C(c1ccc(OCCN3CCOCC3)c(OC)c1)C(C#N)=C(N)O2 (configuration not stated) | 2% | -7% | 28% | -7% | -6% | 0
O=C(CBr)N1CCc2ccccc2C(c2ccccc2)C1 (configuration not stated) | 8% | 6% | 32% | 6% | -30% | 0
CCn1c(Oc2ccc(F)cc2F)nc2c1c(=O)n(C)c(=O)n2C | . | . | 1% | -17% | -13% | .
CCOC(=O)C1=C(O)c2ccccc2C(=O)/C1=C\c1ccc(C)cc1 | ? | -16% | 35µM* | 40µM* | 20µM* | -56*
Cc1nn2cc(-c3ccc(OC(C)C)cc3)nc2s1 | . | . | 12% | -19% | ? | .
O=C(N/N=C/c1ccccn1)c1sc2ccccc2c1Cl | ? | ? | 91% | ? | 40µM* | -16
CN(C)CC(C)(C)CN=Cc1c(O)[nH]c2ccccc12 | -1% | -4% | 17% | -18% | -3% | -5
Nc1ncc(-c2ccccc2)n1CC1CCCO1 (configuration not stated) | -7% | -22% | 6% | ? | 20µM* | .
COc1ccc(CCNC(=S)NC(=O)c2ccc(Br)cc2)cc1OC | -1% | -26% | 12% | -34% | 32µM* | 4
CSc1nnc(NC(=O)c2nc(S(=O)(=O)Cc3ccccc3F)ncc2Cl)s1 | . | . | 16%[57 µM] | 22µM* | -11% | -22
COc1cc(/C=C2/C(=N)N3C(=NC2=O)SN=C3S(C)(=O)=O)ccc1OS(=O)(=O)c1ccc(C)cc1 | . | . | -17% | 56µM* | ? | -79*
CCN(CC)c1sc(S(=O)(=O)c2ccccc2)nc1S(=O)(=O)c1ccc(C)cc1 | . | . | 23% | -21% | -4% | .
CC(C)(C)C(=O)c1sc(Nc2ccccc2)nc1N | -6% | -17% | ? | 56µM* | 50µM* | .
CCC(=O)N1COC[C@@H]1Cc1ccccc1 | 2% | 5% | 23% | -14% | -6% | 6
CC(C)c1ccc(Nc2n[nH]c(=S)s2)cc1 | . | . | . | . | . | -65*
CC1=C(C(=O)NCc2cccc(Br)c2)C2(CCCCC2)OC1=O | . | . | 21% | -8% | 7% | .
SMILES | JMJD2E inh | L3MBTL1 inh | HP1b binding inh | JMJD2A Tudor inh | BAZ2B block | PI5P4K alpha inh
O=C(NCc1cccc(Cl)c1)c1ccc(NC(=O)N2CC3CCCN3c3ccccc32)cc1 (configuration not stated) | . | . | -12% | ? | ? | .
O=C1NN(c2ccccc2)C(=O)/C1=C/c1ccc(-c2ccc(Cl)c(C(=O)O)c2)o1 | ? | . | ? | 56µM* | 50µM* | -16
CCOC(=O)COc1ccc(Br)cc1/C=C\c1[nH]c(=O)[nH]c(=O)c1[N+](=O)[O-] | 0% | 1% | ? | -18% | -34% | -74*
CC(=O)c1ccc(N2CCN(C(=O)CCc3nnc4n(C)c(=O)c5sccc5n34)CC2)cc1 | . | . | 29% | -17% | 5% | .
CN1CCC(N(C)C(=S)NC(=O)c2cc(-c3cccc(Br)c3)nc3ccccc23)CC1 | -12% | -10%[11.4 µM] | -11% | 13µM* | ? | ?
CCOc1ccc(N2C(=O)c3cccnc3C2=O)cc1 | 1% | -1% | 7% | ? | 56µM* | .
O=C(CCC1N=C2c3ccccc3N=C(SCc3ccc(Cl)cc3)N2C1=O)NCCc1ccccc1 (configuration not stated) | . | . | 12% | -17% | -3% | .
CC(NC(=O)c1ccco1)C1COc2ccccc2O1 (configuration not stated) | 4% | . | -6% | 56µM* | 50µM* | ?
COc1ccccc1N1CCN(C2CCN(C(=O)c3cccc(F)c3)CC2)CC1 | ? | 3% | ? | 28µM* | 50µM* | -9
c1ccc(-n2c(Cc3cn4ccsc4n3)nnc2N2CCOCC2)cc1 | 8% | -1% | 23% | 50µM* | ? | .
COc1cc(/C=N/n2c(-c3n[nH]c4c3CCC4)n[nH]c2=S)cc(OC)c1O | -9% | . | ? | 1.1µM* | -33% | ?

Assay outcomes as filed in PubChem BioAssay.
